Experimental data published in publication PMC11006913.
Changes are numbered by the printed parent chain.

Assays:
Assay in all cases: PBM; 200 nM protein, PBS
Conditions in all cases: dsDNA, one strand shown
ALX3 [1] = molecular target: ALX3 (Homo sapiens, UniProt O95076 139-225, N203Q)
ALX3 [2] = molecular target: ALX3 (Homo sapiens, UniProt O95076 139-225)
ALX3 [3] = molecular target: ALX3 (Homo sapiens, UniProt O95076 139-225, N203S)
HOXD13 [4] = molecular target: HOXD13 (Homo sapiens, UniProt P35453 263-343, T313R)
Sequence of HOXD13 (Homo sapiens, UniProt P35453 263-343, T313R) (P35453 263-343 T313R): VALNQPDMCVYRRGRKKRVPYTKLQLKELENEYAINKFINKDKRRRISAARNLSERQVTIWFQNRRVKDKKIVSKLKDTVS

HOXA2 = HOXA2 (Homo sapiens, UniProt O43364 129-215, R185K)
Sequence of HOXA2 (O43364 129-215 R185K): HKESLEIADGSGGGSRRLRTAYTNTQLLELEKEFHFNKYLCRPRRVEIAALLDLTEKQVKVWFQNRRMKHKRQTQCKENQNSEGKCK

HOXD13 [5] = molecular target: HOXD13 (Homo sapiens, UniProt P35453 263-343)
Sequence of HOXD13 (Homo sapiens, UniProt P35453 263-343) (P35453 263-343): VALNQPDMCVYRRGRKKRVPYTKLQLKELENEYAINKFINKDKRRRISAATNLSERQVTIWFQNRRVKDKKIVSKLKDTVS

HOXD13 [6] = molecular target: HOXD13 (Homo sapiens, UniProt P35453 263-343, T313A)
Sequence of HOXD13 (Homo sapiens, UniProt P35453 263-343, T313A) (P35453 263-343 T313A): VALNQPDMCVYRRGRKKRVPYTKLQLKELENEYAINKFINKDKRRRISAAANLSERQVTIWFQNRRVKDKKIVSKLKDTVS

ALX3 [7] = molecular target: ALX3 (Homo sapiens, UniProt O95076 139-225, L168Q)
Sequence of ALX3 (Homo sapiens, UniProt O95076 139-225, L168Q) (O95076 139-225 L168Q): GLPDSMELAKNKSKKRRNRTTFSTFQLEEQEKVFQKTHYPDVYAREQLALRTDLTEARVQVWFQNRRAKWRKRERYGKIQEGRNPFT

ALX3 [8] = molecular target: ALX3 (Homo sapiens, UniProt O95076 139-225, L168V)
Sequence of ALX3 (Homo sapiens, UniProt O95076 139-225, L168V) (O95076 139-225 L168V): as the sequence (O95076 139-225 L168Q) above, with Q30V counted along it

NKX2-6 [9] = molecular target: T1, NKX2-6 (Homo sapiens, UniProt A6NCS4 118-204)
T1 sequence: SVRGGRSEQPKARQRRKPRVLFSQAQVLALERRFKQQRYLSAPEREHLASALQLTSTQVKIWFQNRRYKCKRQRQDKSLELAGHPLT

NKX2-6 [10] = molecular target: T2, NKX2-6 (Homo sapiens, UniProt A6NCS4 118-204, F151L)
T2 sequence: T1 sequence with F34L

HOXC10 = HOXC10 (Homo sapiens, UniProt Q9NYD6 254-340, K271E)
Sequence of HOXC10 (Q9NYD6 254-340 K271E): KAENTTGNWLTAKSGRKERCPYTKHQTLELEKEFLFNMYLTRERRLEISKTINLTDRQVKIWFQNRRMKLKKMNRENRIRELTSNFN

VAX1 [11] = molecular target: VAX1 (Homo sapiens, UniProt Q5SQQ9 86-172)
Sequence of VAX1 (Homo sapiens, UniProt Q5SQQ9 86-172) (Q5SQQ9 86-172): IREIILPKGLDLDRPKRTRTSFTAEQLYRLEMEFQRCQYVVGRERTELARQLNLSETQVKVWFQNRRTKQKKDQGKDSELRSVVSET

VAX1 [12] = molecular target: VAX1 (Homo sapiens, UniProt Q5SQQ9 86-172, T142I)
Sequence of VAX1 (Homo sapiens, UniProt Q5SQQ9 86-172, T142I) (Q5SQQ9 86-172 T142I): as the sequence (Q5SQQ9 86-172) above, with T57I counted along it

VAX1 [13] = molecular target: VAX1 (Homo sapiens, UniProt Q5SQQ9 86-172, K157R)
Sequence of VAX1 (Homo sapiens, UniProt Q5SQQ9 86-172, K157R) (Q5SQQ9 86-172 K157R): as the sequence (Q5SQQ9 86-172) above, with K72R counted along it

Sequence of ALX3 (Homo sapiens, UniProt O95076 139-225) (O95076 139-225): as the sequence (O95076 139-225 L168Q) above, with Q30L counted along it
Sequence of ALX3 (Homo sapiens, UniProt O95076 139-225, N203S) (O95076 139-225 N203S): as the sequence (O95076 139-225 L168Q) above, with Q30L, N65S counted along it
Sequence of ALX3 (Homo sapiens, UniProt O95076 139-225, N203Q) (O95076 139-225 N203Q): as the sequence (O95076 139-225 L168Q) above, with Q30L, N65Q counted along it

GTTATGCA
binding signal (ALX3 [1]): 8.13 upbm affinity estimate (log intensity, higher = more binding, comparable within an allelic series)
binding signal (ALX3 [2]): 9.19 upbm affinity estimate (log intensity, higher = more binding, comparable within an allelic series)
binding signal (ALX3 [3]): 8.22 upbm affinity estimate (log intensity, higher = more binding, comparable within an allelic series)

ATCACAGA
binding signal (ALX3 [1]): 8.15 upbm affinity estimate (log intensity, higher = more binding, comparable within an allelic series)
binding signal (ALX3 [2]): 9.21 upbm affinity estimate (log intensity, higher = more binding, comparable within an allelic series)
binding signal (ALX3 [3]): 8.16 upbm affinity estimate (log intensity, higher = more binding, comparable within an allelic series)

TATATTAA
binding signal (HOXD13 [4]): 10.7 upbm affinity estimate (log intensity, higher = more binding, comparable within an allelic series)

CTCGTTAA
binding signal (HOXD13 [4]): 10.7 upbm affinity estimate (log intensity, higher = more binding, comparable within an allelic series)
binding signal (HOXA2): 13.1 upbm affinity estimate (log intensity, higher = more binding, comparable within an allelic series)
binding signal (HOXD13 [5]): 12.1 upbm affinity estimate (log intensity, higher = more binding, comparable within an allelic series)
binding signal (HOXD13 [6]): 12 upbm affinity estimate (log intensity, higher = more binding, comparable within an allelic series)

AGAGGGGG
binding signal (ALX3 [1]): 7.63 upbm affinity estimate (log intensity, higher = more binding, comparable within an allelic series)
binding signal (ALX3 [2]): 7.93 upbm affinity estimate (log intensity, higher = more binding, comparable within an allelic series)
binding signal (ALX3 [7]): 7.69 upbm affinity estimate (log intensity, higher = more binding, comparable within an allelic series)
binding signal (ALX3 [8]): 7.67 upbm affinity estimate (log intensity, higher = more binding, comparable within an allelic series)
binding signal (ALX3 [3]): 7.59 upbm affinity estimate (log intensity, higher = more binding, comparable within an allelic series)

TTAACTAA
binding signal (ALX3 [1]): 8.53 upbm affinity estimate (log intensity, higher = more binding, comparable within an allelic series)
binding signal (ALX3 [3]): 8.65 upbm affinity estimate (log intensity, higher = more binding, comparable within an allelic series)

TCTATTAA
binding signal (HOXD13 [4]): 10.7 upbm affinity estimate (log intensity, higher = more binding, comparable within an allelic series)

AGTTAATA
binding signal (ALX3 [1]): 8.54 upbm affinity estimate (log intensity, higher = more binding, comparable within an allelic series)
binding signal (ALX3 [3]): 8.65 upbm affinity estimate (log intensity, higher = more binding, comparable within an allelic series)

ATATTTAA
binding signal (ALX3 [1]): 8.67 upbm affinity estimate (log intensity, higher = more binding, comparable within an allelic series)
binding signal (ALX3 [3]): 8.84 upbm affinity estimate (log intensity, higher = more binding, comparable within an allelic series)

CCCGGCCA
binding signal (HOXD13 [4]): 9.5 upbm affinity estimate (log intensity, higher = more binding, comparable within an allelic series)
binding signal (NKX2-6 [9]): 9.65 upbm affinity estimate (log intensity, higher = more binding, comparable within an allelic series)
binding signal (HOXD13 [5]): 9.64 upbm affinity estimate (log intensity, higher = more binding, comparable within an allelic series)
binding signal (HOXD13 [6]): 9.63 upbm affinity estimate (log intensity, higher = more binding, comparable within an allelic series)
binding signal (NKX2-6 [10]): 9.26 upbm affinity estimate (log intensity, higher = more binding, comparable within an allelic series)

CCCGAGAG
binding signal (ALX3 [1]): 7.84 upbm affinity estimate (log intensity, higher = more binding, comparable within an allelic series)
binding signal (ALX3 [2]): 7.81 upbm affinity estimate (log intensity, higher = more binding, comparable within an allelic series)
binding signal (ALX3 [7]): 7.74 upbm affinity estimate (log intensity, higher = more binding, comparable within an allelic series)
binding signal (ALX3 [8]): 7.83 upbm affinity estimate (log intensity, higher = more binding, comparable within an allelic series)
binding signal (ALX3 [3]): 7.85 upbm affinity estimate (log intensity, higher = more binding, comparable within an allelic series)

AGTTACAG
binding signal (ALX3 [1]): 8.16 upbm affinity estimate (log intensity, higher = more binding, comparable within an allelic series)
binding signal (ALX3 [2]): 8.82 upbm affinity estimate (log intensity, higher = more binding, comparable within an allelic series)
binding signal (ALX3 [3]): 8.25 upbm affinity estimate (log intensity, higher = more binding, comparable within an allelic series)

AACTTCAT
binding signal (HOXD13 [4]): 10.1 upbm affinity estimate (log intensity, higher = more binding, comparable within an allelic series)
binding signal (HOXD13 [5]): 10.6 upbm affinity estimate (log intensity, higher = more binding, comparable within an allelic series)

TATTATAA
binding signal (ALX3 [1]): 8.66 upbm affinity estimate (log intensity, higher = more binding, comparable within an allelic series)
binding signal (ALX3 [3]): 8.67 upbm affinity estimate (log intensity, higher = more binding, comparable within an allelic series)

CCTGAAGG
binding signal (HOXD13 [4]): 9.53 upbm affinity estimate (log intensity, higher = more binding, comparable within an allelic series)
binding signal (HOXD13 [5]): 9.53 upbm affinity estimate (log intensity, higher = more binding, comparable within an allelic series)
binding signal (HOXD13 [6]): 9.6 upbm affinity estimate (log intensity, higher = more binding, comparable within an allelic series)

CCCTGGAG
binding signal (HOXD13 [4]): 9.64 upbm affinity estimate (log intensity, higher = more binding, comparable within an allelic series)
binding signal (HOXD13 [5]): 9.55 upbm affinity estimate (log intensity, higher = more binding, comparable within an allelic series)
binding signal (HOXD13 [6]): 9.78 upbm affinity estimate (log intensity, higher = more binding, comparable within an allelic series)

CATCTTAA
binding signal (HOXD13 [4]): 10.1 upbm affinity estimate (log intensity, higher = more binding, comparable within an allelic series)
binding signal (HOXD13 [5]): 10.5 upbm affinity estimate (log intensity, higher = more binding, comparable within an allelic series)

CAGGCGAC
binding signal (HOXD13 [4]): 9.59 upbm affinity estimate (log intensity, higher = more binding, comparable within an allelic series)
binding signal (HOXD13 [5]): 9.52 upbm affinity estimate (log intensity, higher = more binding, comparable within an allelic series)
binding signal (HOXD13 [6]): 9.66 upbm affinity estimate (log intensity, higher = more binding, comparable within an allelic series)

TCCATAAA
binding signal (HOXD13 [4]): 10.7 upbm affinity estimate (log intensity, higher = more binding, comparable within an allelic series)
binding signal (HOXD13 [5]): 11.9 upbm affinity estimate (log intensity, higher = more binding, comparable within an allelic series)
binding signal (HOXC10): 11.4 upbm affinity estimate (log intensity, higher = more binding, comparable within an allelic series)
binding signal (HOXD13 [6]): 11.7 upbm affinity estimate (log intensity, higher = more binding, comparable within an allelic series)

TCTCGTAA
binding signal (HOXD13 [4]): 10.5 upbm affinity estimate (log intensity, higher = more binding, comparable within an allelic series)
binding signal (HOXD13 [5]): 11.8 upbm affinity estimate (log intensity, higher = more binding, comparable within an allelic series)
binding signal (HOXD13 [6]): 11.6 upbm affinity estimate (log intensity, higher = more binding, comparable within an allelic series)

CACCGCCA
binding signal (HOXD13 [4]): 9.56 upbm affinity estimate (log intensity, higher = more binding, comparable within an allelic series)
binding signal (HOXD13 [5]): 9.65 upbm affinity estimate (log intensity, higher = more binding, comparable within an allelic series)
binding signal (HOXD13 [6]): 9.8 upbm affinity estimate (log intensity, higher = more binding, comparable within an allelic series)

CCCTGACC
binding signal (HOXD13 [4]): 9.5 upbm affinity estimate (log intensity, higher = more binding, comparable within an allelic series)
binding signal (HOXD13 [5]): 9.5 upbm affinity estimate (log intensity, higher = more binding, comparable within an allelic series)
binding signal (VAX1 [11]): 7.22 upbm affinity estimate (log intensity, higher = more binding, comparable within an allelic series)
binding signal (HOXD13 [6]): 9.64 upbm affinity estimate (log intensity, higher = more binding, comparable within an allelic series)
binding signal (VAX1 [12]): 7.35 upbm affinity estimate (log intensity, higher = more binding, comparable within an allelic series)
binding signal (VAX1 [13]): 7.27 upbm affinity estimate (log intensity, higher = more binding, comparable within an allelic series)

CTTATTGC
binding signal (HOXD13 [4]): 10.1 upbm affinity estimate (log intensity, higher = more binding, comparable within an allelic series)
binding signal (HOXD13 [5]): 10.7 upbm affinity estimate (log intensity, higher = more binding, comparable within an allelic series)

GGGTTGAA
binding signal (HOXD13 [4]): 9.64 upbm affinity estimate (log intensity, higher = more binding, comparable within an allelic series)
binding signal (HOXD13 [5]): 9.57 upbm affinity estimate (log intensity, higher = more binding, comparable within an allelic series)
binding signal (HOXD13 [6]): 9.62 upbm affinity estimate (log intensity, higher = more binding, comparable within an allelic series)

ATAGCAAT
binding signal (HOXD13 [4]): 10.2 upbm affinity estimate (log intensity, higher = more binding, comparable within an allelic series)
binding signal (HOXD13 [5]): 10.7 upbm affinity estimate (log intensity, higher = more binding, comparable within an allelic series)

TCGATCGA
binding signal (HOXD13 [4]): 9.65 upbm affinity estimate (log intensity, higher = more binding, comparable within an allelic series)
binding signal (HOXD13 [5]): 9.44 upbm affinity estimate (log intensity, higher = more binding, comparable within an allelic series)
binding signal (HOXD13 [6]): 9.58 upbm affinity estimate (log intensity, higher = more binding, comparable within an allelic series)

CCTATAAA
binding signal (HOXD13 [4]): 11.1 upbm affinity estimate (log intensity, higher = more binding, comparable within an allelic series)
binding signal (HOXD13 [5]): 12.3 upbm affinity estimate (log intensity, higher = more binding, comparable within an allelic series)
binding signal (HOXD13 [6]): 12.1 upbm affinity estimate (log intensity, higher = more binding, comparable within an allelic series)

CTTTACGA
binding signal (HOXD13 [4]): 10.5 upbm affinity estimate (log intensity, higher = more binding, comparable within an allelic series)
binding signal (HOXD13 [5]): 11.8 upbm affinity estimate (log intensity, higher = more binding, comparable within an allelic series)
binding signal (HOXD13 [6]): 11.5 upbm affinity estimate (log intensity, higher = more binding, comparable within an allelic series)

AGTTTATA
binding signal (HOXD13 [4]): 10.7 upbm affinity estimate (log intensity, higher = more binding, comparable within an allelic series)
binding signal (HOXD13 [5]): 11.9 upbm affinity estimate (log intensity, higher = more binding, comparable within an allelic series)
binding signal (HOXD13 [6]): 11.6 upbm affinity estimate (log intensity, higher = more binding, comparable within an allelic series)

AAGGCGAG
binding signal (HOXD13 [4]): 9.65 upbm affinity estimate (log intensity, higher = more binding, comparable within an allelic series)
binding signal (HOXD13 [5]): 9.72 upbm affinity estimate (log intensity, higher = more binding, comparable within an allelic series)
binding signal (HOXD13 [6]): 9.78 upbm affinity estimate (log intensity, higher = more binding, comparable within an allelic series)

CTAGTAAA
binding signal (HOXD13 [4]): 10.8 upbm affinity estimate (log intensity, higher = more binding, comparable within an allelic series)
binding signal (HOXD13 [5]): 11.9 upbm affinity estimate (log intensity, higher = more binding, comparable within an allelic series)
binding signal (HOXD13 [6]): 11.8 upbm affinity estimate (log intensity, higher = more binding, comparable within an allelic series)

GGGCCGGA
binding signal (HOXD13 [4]): 9.43 upbm affinity estimate (log intensity, higher = more binding, comparable within an allelic series)
binding signal (HOXD13 [5]): 9.41 upbm affinity estimate (log intensity, higher = more binding, comparable within an allelic series)
binding signal (HOXD13 [6]): 9.47 upbm affinity estimate (log intensity, higher = more binding, comparable within an allelic series)

ATTCATGG
binding signal (HOXD13 [4]): 10.2 upbm affinity estimate (log intensity, higher = more binding, comparable within an allelic series)
binding signal (HOXD13 [5]): 10.8 upbm affinity estimate (log intensity, higher = more binding, comparable within an allelic series)

CGTGCCCC
binding signal (HOXD13 [4]): 9.51 upbm affinity estimate (log intensity, higher = more binding, comparable within an allelic series)
binding signal (HOXD13 [5]): 9.62 upbm affinity estimate (log intensity, higher = more binding, comparable within an allelic series)
binding signal (HOXD13 [6]): 9.71 upbm affinity estimate (log intensity, higher = more binding, comparable within an allelic series)

CCGGCCGC
binding signal (HOXD13 [4]): 9.39 upbm affinity estimate (log intensity, higher = more binding, comparable within an allelic series)
binding signal (HOXD13 [5]): 9.4 upbm affinity estimate (log intensity, higher = more binding, comparable within an allelic series)
binding signal (HOXD13 [6]): 9.32 upbm affinity estimate (log intensity, higher = more binding, comparable within an allelic series)

CCCGCCCC
binding signal (HOXD13 [4]): 9.6 upbm affinity estimate (log intensity, higher = more binding, comparable within an allelic series)
binding signal (HOXD13 [5]): 9.54 upbm affinity estimate (log intensity, higher = more binding, comparable within an allelic series)
binding signal (HOXD13 [6]): 9.7 upbm affinity estimate (log intensity, higher = more binding, comparable within an allelic series)

CATGTATA
binding signal (HOXD13 [4]): 10.3 upbm affinity estimate (log intensity, higher = more binding, comparable within an allelic series)
binding signal (HOXD13 [5]): 10.8 upbm affinity estimate (log intensity, higher = more binding, comparable within an allelic series)
binding signal (HOXD13 [6]): 11 upbm affinity estimate (log intensity, higher = more binding, comparable within an allelic series)
